Experimental data: PubChem BioAssay AID1159580 (chemical genetic matrix, 2015)
The whole screen tested about 5,500 compounds, of which about 2,000 (36%) were called active. Roughly 18% stayed inconclusive and do not appear here. No stated cut-off is given here; in the data, active means normalized growth mostly below about 0.91 (no sharp cut-off); inconclusive means no clear call, values can overlap the other calls; inactive means mostly above about 0.92. The list shows a part of the results.

Assay: chemical genetic growth profiling, strain panel (AID 1159580);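 further: tested at 20 µM; growth read once vehicle control cultures reached saturation at 30 °C; 1 = growth at the plate median or of vehicle wells; lower values mean less growth of the strain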
Conditions: S. cerevisiae deletion strains, growth OD
[1] = locus YDL101C, strain DUN1, active compounds read low
[2] = locus YHR030C, strain SLT2, active compounds read low
[3] = locus YNL322C, strain KRE1, active compounds read low
[4] = locus YPL055C, strain LGE1, active compounds read low
[5] = locus YHR079C, strain IRE1, active compounds read low
[6] = locus YJL095W, strain BCK1, active compounds read low
[7] = locus YJR066W, strain TOR1, active compounds read low
[8] = locus YLR113W, strain HOG1, active compounds read low
[9] = locus YNL183C, strain NPR1, active compounds read low
[10] = locus YOR231W, strain MKK1, active compounds read low
[11] = locus YPL256C, strain CLN2, active compounds read low

Measured: normalized growth

O=C1CSCC(=O)N1c1ccc(F)c(Cl)c1
active: locus YNR030W, strain Alg12, active compounds read low 0.281 | locus YPL241C, strain CIN2, active compounds read low 0.378
inactive: locus YAL013W, strain DEP1, active compounds read low 0.993 | locus YBR229C, strain ROT2, active compounds read low 0.994 | [1] 1 | locus YDL134C, strain PPH21, active compounds read low 0.99 | locus YDR150W, strain NUM1, active compounds read low 0.935 | locus YEL061C, strain CIN8, active compounds read low 0.984 | locus YGR078C, strain PAC10, active compounds read low 0.994 | locus YGR229C, strain SMI1, active compounds read low 0.985 | [2] 0.996 | locus YHR087W, strain rtc3, active compounds read low 0.981 | locus YJL187C, strain SWE1, active compounds read low 1 | locus YJR043C, strain POL32, active compounds read low 0.925 | locus YJR075W, strain HOC1, active compounds read low 0.989 | locus YLR039C, strain RIC1, active compounds read low 1.02 | locus YLR058C, strain SHM2 (second series), active compounds read low 1 | locus YLR085C, strain ARP6, active compounds read low 0.978 | locus YLR262C, strain YPT6, active compounds read low 0.995 | locus YML094W, strain GIM5, active compounds read low 0.992 | locus YMR219W, strain ESC1, active compounds read low 1 | locus YMR263W, strain SAP30, active compounds read low 0.994 | locus YNL153C, strain GIM3, active compounds read low 0.997 | locus YNL298W, strain CLA4 (second series), active compounds read low 0.998 | [3] 0.979 | [4] 0.97 | locus YPR135W, strain CTF4, active compounds read low 1

CC(O)C(C)OC(=O)[C@@H]1C[C@@H]2c3cccc4c3c(cn4C(C)C)C[C@H]2N(C)C1 (stereo partly specified)
inactive: locus YAL040C, strain CLN3, active compounds read low 0.977 | locus YCL061C, strain MRC1 (second series), active compounds read low 0.98 | locus YDR363W, strain ESC2, active compounds read low 0.996 | locus YER002W, strain NOP16, active compounds read low 1 | locus YNL175C, strain NOP13, active compounds read low 1 | locus YNL197C, strain WHI3, active compounds read low 0.991 | locus YNL224C, strain SQS1, active compounds read low 1.01 | [3] 0.973 | locus YOR083W, strain WHI5 (second series), active compounds read low 0.99 | [4] 1

C[C@@H]1CC2C3CCC4=CC(=O)C=C[C@]4(C)[C@@]3(F)[C@@H](O)C[C@]2(C)[C@@]1(O)C(=O)CO (stereo partly specified)
inactive: locus YAL021C, strain ccr4, active compounds read low 0.96 | locus YAL026C, strain drs2, active compounds read low 0.988 | locus YAL030W, strain snc1, active compounds read low 0.969 | locus YBL061C, strain skt5, active compounds read low 0.976 | locus YBR009C, strain hhf1, active compounds read low 0.989 | locus YBR023C, strain chs3, active compounds read low 0.999 | locus YBR171W, strain sec66, active compounds read low 0.947 | locus YBR231C, strain swc5, active compounds read low 0.978 | locus YBR279W, strain paf1, active compounds read low 1 | locus YCL011C, strain gbp2, active compounds read low 0.988 | locus YCL016C, strain dcc1, active compounds read low 1.03 | locus YCL069W, strain vba3, active compounds read low 0.975 | locus YCR088W, strain abp1, active compounds read low 0.978 | locus YDL005C, strain med2, active compounds read low 0.966 | locus YDL040C, strain nat1, active compounds read low 0.964 | locus YDR001C, strain nth1, active compounds read low 0.966 | locus YDR069C, strain doa4, active compounds read low 0.96 | locus YDR137W, strain rgp1, active compounds read low 1.02 | locus YDR159W, strain sac3, active compounds read low 0.968 | locus YDR195W, strain ref2 0.948 | locus YDR297W, strain sur2, active compounds read low 0.988 | locus YDR334W, strain swr1, active compounds read low 0.957 | locus YDR335W, strain msn5, active compounds read low 0.976 | locus YDR392W, strain spt3, active compounds read low 1.06 | locus YEL003W, strain gim4, active compounds read low 0.973 | locus YEL037C, strain rad23, active compounds read low 0.974 | locus YEL061C, strain CIN8 (second series), active compounds read low 0.976 | locus YER015W, strain faa2, active compounds read low 0.995 | locus YER016W, strain bim1, active compounds read low 1.03 | locus YER111C, strain swi4, active compounds read low 0.971 | locus YER155C, strain BEM2 (second series), active compounds read low 0.958 | locus YFR010W, strain ubp6, active compounds read low 0.958 | locus YGL167C, strain pmr1, active compounds read low 0.957 | locus YGL173C, strain kem1, active compounds read low 0.964 | locus YGL227W, strain vid30, active compounds read low 0.987 | locus YGL240W, strain doc1, active compounds read low 0.966 | locus YGL253W, strain hxk2, active compounds read low 1 | locus YHR013C, strain ard1, active compounds read low 0.995 | locus YHR027C, strain rpn1, active compounds read low 0.993 | [2] 1.02 | [5] 1.01 | locus YHR142W, strain chs7, active compounds read low 0.948 | locus YJL092W, strain hpr5, active compounds read low 0.964 | locus YJL095W, strain BCK1 (second series), active compounds read low 0.967 | [6] 1.02 | locus YJL115W, strain asf1, active compounds read low 0.976 | locus YJL129C, strain trk1, active compounds read low 0.976 | locus YJL154C, strain vps35, active compounds read low 0.951 | locus YJL164C, strain tpk1, active compounds read low 1.01 | locus YJL166W, strain qcr8, active compounds read low 0.916 | [7] 0.997 | locus YKL160W, strain elf1, active compounds read low 0.989 | locus YKR026C, strain gcn3, active compounds read low 0.98 | locus YKR091W, strain srl3, active compounds read low 0.961 | locus YLL001W, strain dnm1, active compounds read low 0.911 | locus YLL026W, active compounds read low 0.985 | locus YLL041C, strain sdh2, active compounds read low 0.972 | locus YLR027C, strain aat2, active compounds read low 0.976 | [8] 1.03 | locus YLR221C, strain rsa3, active compounds read low 1.02 | locus YLR258W, strain gsy2, active compounds read low 0.987 | locus YLR262C, strain YPT6 (second series), active compounds read low 0.943 | locus YLR320W, strain mms22, active compounds read low 1 | locus YLR342W, strain FKS1, active compounds read low 0.951 | locus YLR357W, strain rsc2, active compounds read low 0.966 | locus YLR370C, strain arc18, active compounds read low 0.996 | locus YLR384C, strain iki3, active compounds read low 0.982 | locus YML120C, strain ndi1, active compounds read low 0.969 | locus YMR058W, strain fet3, active compounds read low 0.981 | locus YMR125W, strain sto1, active compounds read low 0.951 | locus YMR129W, active compounds read low 0.993 | locus YMR205C, strain PFK2, active compounds read low 0.969 | locus YMR231W, strain pep5, active compounds read low 0.96 | locus YNL071W, strain lat1, active compounds read low 0.971 | [9] 0.965 | locus YNL209W, strain ssb2, active compounds read low 0.997 | locus YNL248C, strain rpa49, active compounds read low 1.01 | locus YNL322C, strain KRE1 (second series), active compounds read low 0.962 | locus YNR049C, strain mso1, active compounds read low 0.984 | locus YOR001W, strain rrp6, active compounds read low 0.976 | locus YOR070C, strain gyp1, active compounds read low 0.997 | locus YOR080W, strain dia2, active compounds read low 0.948 | locus YOR083W, strain WHI5, active compounds read low 0.968 | locus YOR106W, strain vam3, active compounds read low 0.933 | [10] 1.01 | locus YOR265W, strain rbl2, active compounds read low 0.986 | locus YOR270C, strain vph1, active compounds read low 0.955 | locus YOR290C, strain snf2, active compounds read low 1.02 | locus YPL051W, strain arl3, active compounds read low 1.01 | locus YPL078C, strain atp4, active compounds read low 0.928 | locus YPL106C, strain sse1, active compounds read low 0.981 | locus YPL240C, strain hsp82, active compounds read low 0.98 | [11] 1.01

COc1ccc(Nc2nc(NC(=O)Nc3ccc(Cl)cc3)n[nH]2)cc1
active: [8] 0.813 | [11] 0.797
inactive: locus YAR019C, strain CDC15, active compounds read low 0.996 | locus YBL105C, strain PKC1, active compounds read low 0.994 | locus YBR135W, strain CKS1, active compounds read low 1 | locus YBR136W, strain MEC1, active compounds read low 0.992 | locus YBR160W, strain CDC28, active compounds read low 1 | locus YDL017W, strain CDC7, active compounds read low 1 | locus YDL028C, strain MPS1, active compounds read low 0.986 | [1] 1 | locus YDL108W, strain KIN28, active compounds read low 0.982 | locus YDL132W, strain cdc53, active compounds read low 0.99 | locus YDL214C, strain PRR2, active compounds read low 0.867 | locus YDR052C, strain DBF4, active compounds read low 1 | locus YDR054C, strain cdc34, active compounds read low 1 | locus YDR226W, strain ADK1, active compounds read low 0.994 | locus YDR477W, strain SNF1, active compounds read low 0.809 | locus YER123W, strain YCK3, active compounds read low 0.715 | locus YER133W, strain GLC7, active compounds read low 0.757 | locus YFL009W, strain cdc4, active compounds read low 0.994 | locus YFL029C, strain CAK1, active compounds read low 0.998 | locus YFR003C, strain YPI1, active compounds read low 0.996 | locus YFR019W, strain FAB1, active compounds read low 0.866 | locus YFR028C, strain CDC14, active compounds read low 0.988 | locus YGR040W, strain KSS1, active compounds read low 0.789 | locus YGR052W, strain FMP48, active compounds read low 0.788 | locus YGR092W, strain DBF2, active compounds read low 0.793 | [2] 0.887 | [5] 0.893 | locus YHR082C, strain KSP1, active compounds read low 0.868 | locus YHR205W, strain SCH9, active compounds read low 0.842 | locus YIL147C, strain SLN1, active compounds read low 0.979 | [6] 0.861 | locus YJL128C, strain PBS2, active compounds read low 0.957 | locus YJL157C, strain FAR1, active compounds read low 0.88 | locus YJR016C, strain ILV3, active compounds read low 0.991 | locus YJR066W, strain TOR1 (second series), active compounds read low 0.758 | [7] 0.929 | locus YKL048C, strain ELM1, active compounds read low 0.854 | locus YKL067W, strain YNK1, active compounds read low 0.876 | locus YKL101W, strain HSL1, active compounds read low 0.83 | locus YKL193C, strain SDS22, active compounds read low 0.991 | locus YKL203C, strain TOR2, active compounds read low 0.892 | locus YLR133W, strain CKI1, active compounds read low 0.795 | locus YLR403W, strain SFP1, active compounds read low 0.742 | locus YML070W, strain DAK1, active compounds read low 0.846 | locus YMR001C, strain CDC5, active compounds read low 1 | locus YMR205C, strain PFK2 (second series), active compounds read low 0.782 | locus YMR277W, strain FCP1, active compounds read low 0.991 | locus YNL006W, strain LST8, active compounds read low 1.02 | locus YNL020C, strain ARK1, active compounds read low 0.811 | locus YNL161W, strain CBK1, active compounds read low 0.998 | [9] 0.763 | locus YNL207W, strain RIO2, active compounds read low 0.992 | locus YNL222W, strain SSU72, active compounds read low 0.993 | locus YNL307C, strain MCK1 (second series), active compounds read low 0.832 | locus YOL078W, strain AVO1, active compounds read low 0.991 | locus YOL136C, strain PFK27, active compounds read low 0.848 | locus YOR061W, strain CKA2, active compounds read low 0.741 | locus YOR119C, strain RIO1, active compounds read low 0.853 | [10] 0.94 | locus YOR329C, strain SCD5, active compounds read low 1 | locus YPL031C, strain PHO85, active compounds read low 0.749 | locus YPL153C, strain RAD53, active compounds read low 0.756 | locus YPL204W, strain HRR25, active compounds read low 0.795 | locus YPL209C, strain IPL1, active compounds read low 0.996 | locus YPR025C, strain CCL1, active compounds read low 0.99 | locus YPR106W, strain ISR1, active compounds read low 0.991 | locus YPR111W, strain DBF20, active compounds read low 0.981 | strain NNK1, active compounds read low 0.99 | strain TSCII, active compounds read low 1
